Data as given in PubChem BioAssay (Tox21).
Values without a mark were called inactive. Activity calls are given as the source filed them. Calls follow the shape of the dose curve; as a rule, active = well fitted curve in the direction sought with a large enough effect in the repeat runs; inconclusive = weak or mixed curves; inactive = flat fitted curve, though single readings scatter.

Test: qHTS assay to test for compound auto fluorescence at 535 nm (green) in HepG2 cell free culture (AID 720686)
Details: Cell-free medium, green autofluorescence 485/535 nm; series mostly up to 91.3 µM; fluorescence, % of fluorescein control: at the top concentration
From the text: U.S. Tox21 Program National Center for Advancing Translational Sciences [NCATS] NIH Chemical Genomics Center [NCGC] U.S. Environmental Protection Agency [EPA] National Institutes of Environmental Health Sciences [NIEHS] National Toxicology Program [NTP] U.S. Food and Drug Administration [FDA] Tox21 Assay Overview: Compound auto fluorescence often interferes with screening of the compound library against various biological targets and signaling pathways. Some of these compounds may have fluorophoric properties. Such properties may interfere with the assay outputs resulting in false positives and/or negatives. To decrease such complications and ensure the compound activities are relevant in terms of biological response, the Tox21 10K compound library was screened for auto fluorescence. From the fluorophores used as reporter signals in our screening assays, the auto fluorescence equivalencies of compounds against three fluorophores have been evaluated: Triamterene, Fluorescein and Rose Bengal sodium for blue, green and red fluorescence, respectively. The fluorescence intensities were measured using Excitation/Emission wavelengths at 405/460nm, 485/535nm and 540/590nm for blue, green and red labels, respectively. This assay includes the green fluorescence data.
Tox21 Assay Protocol Summary: 5 uL of culture medium (MEM containing 10% FBS) per well was dispensed into black wall/clear bottom 1536-well plates using a Multidrop Combi Dispenser (ThermoFisher Scientific, Waltham, MA). After 23 nL compound or DMSO vehicle was transferred into assay plate by a pintool work station (Kalypsys, San Diego, CA), fluorescence intensities in the assay plates were measured by an Envision (PerkinElmer, Shelton, CT) plate reader using three labels for measuring blue, green and red fluorescence at […] 460, 535 and 590nm respectively.
% is scaled to controls: 0 for no effect and ±100 for the full control effect.

Compound | fluorescence, % of fluorescein control | outcome
COc1cc(C[C@@H](C)N)c(OC)cc1Br | 0.0782% [at 95.7 µM] | –
CCC(C)(C)O | -0.0657% | –
CC(C)(C)NCC(O)c1ccccc1Cl (stereo not given) | 0.0979% [at 46 µM] | –
Nc1c(Br)cc(Br)c2c1C(=O)c1ccccc1C2=O | -0.0249% [at 18.6 µM] | –
CC(C)OC(=O)Cc1ccccc1 | 0.105% | –
Cc1nnc(-c2ccccc2)c(=O)n1N | 0.0513% | –
CC1(C)CC(=O)CC(C)(C)N1[O] | -0.0142% | –
Nc1cccc2ccccc12 | – | inactive
O=C(Cc1ccccc1)c1ccccc1 | 0.015% | –
CCCCCCCCCCCC[N+](C)(C)CCOc1ccccc1 | – | inactive
CC(=O)OC(c1ccccc1)C(Cl)(Cl)Cl (stereo not given) | 0.0553% | –
C[N+]1(CCF)[C@@H]2CC[C@H]1CC(OC(=O)C(O)(c1ccccc1)c1ccccc1)C2 (stereo not given in full) | 0.002% [at 46 µM] | –
CC(C)[C@@H](C(=O)O[C@@H](C#N)c1cccc(Oc2ccccc2)c1)c1ccc(Cl)cc1 | – | inactive
O=C(O)C(F)(F)C(F)(F)C(F)(F)C(F)(F)C(F)(F)F | -0.126% | –
COc1ccc(C(O)(c2cncnc2)C2CC2)cc1 (stereo not given) | 0.0793% | –
C=CC(C)(CCC=C(C)C)OC(=O)c1ccccc1N (stereo not given) | -0.19% | –
CON(C)C(=O)Nc1ccc(Cl)cc1 | 0.0818% | –
O=C(N/N=C/c1ccc([N+](=O)[O-])o1)c1cc([N+](=O)[O-])cc([N+](=O)[O-])c1O | 0.0144% [at 46 µM] | –
O=[N+]([O-])/C=C/c1ccccc1 | – | inactive
CC(O)CN1CCN(CC(=O)[O-])CCN(CC(=O)[O-])CCN(CC(=O)[O-])CC1.[Gd+3] (stereo not given) | – | inactive

Compound | fluorescence, % of fluorescein control | outcome
O=C(Cl)OCCOCCOC(=O)Cl | -0.0071% | –
O=S(=O)(Cl)Cl | -0.0457% | –
CCCCCCCCCCCCCCCl | -0.0135% | –
CCCC[N+]1(C)[C@@H]2CC(OC(=O)[C@H](CO)c3ccccc3)C[C@H]1[C@@H]1O[C@@H]12 (stereo not given in full) | -0.0754% [at 46 µM] | –
CC(Cc1ccccc1)NCc1ccccc1Cl (stereo not given) | -0.0163% [at 46 µM] | –
CCC[N+](CCC)(CCC)CCC | -0.0222% | –
CCCC(C)(COC(N)=O)COC(=O)NC(C)C (stereo not given) | – | inactive
NNCCO | -0.0548% | –
CCCCCl | – | inactive
CCC(C)(C)c1ccc(O)c(C(C)(C)CC)c1 | – | inactive
NC(=S)c1c(Cl)cccc1Cl | -0.0219% | –
CC[N+]1(CCOC(=O)C(O)(c2ccccc2)c2ccccc2)CCCCC1 | 0.0749% [at 46 µM] | –
OCCCl | 0.0454% | –
CC(Oc1cc(Cl)c(Cl)cc1Cl)C(=O)O (stereo not given) | 0.0015% | –
C1CS1 | 0.0198% [at 95.7 µM] | –
CCOP(=S)(OCC)Oc1ccc(S(C)=O)cc1 (stereo not given) | -0.0657% | –
COCc1cnc(C2=NC(C)(C(C)C)C(=O)N2)c(C(=O)O)c1 (stereo not given) | 0.121% | –
C=CCc1ccc(OC(=O)Cc2ccccc2)c(OC)c1 | -0.0549% | –
Cc1nc2ccccc2c(=O)n1-c1ccccc1Cl | 0.0165% | –
COC1=CC(=O)O[C@@H](/C=C/c2ccc3c(c2)OCO3)C1 | -0.0014% | –
